# “And” between values parts separate entries of the source, which are not always exact repeats. Equal entries are not always repeated. Inconclusive results are not listed. The source made the active and inactive calls. Unless noted, no cut-off is given here; in the data, nearly all actives have AC50 up to about 30 µM.
# Legend:
# [1] = compounds altering viability of human ES cells (AID 493140; call rule not given here;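 note: cells exposed to compounds for four days before counting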); details: human embryonic stem cell survival screen; stronger effect = higher value
# [2] = viability loss in pontine glioma line – cell-based, SU-DIPG-IV, MIPE4.0, CellTiter-Glo, qHTS, dose response (AID 1347063); details: CellTiter-Glo ATP luminescence;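 note: compound exposure lasted 48 hours before the viability readout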
# [3] = viability loss in pontine glioma line – cell-based, SU-DIPG-XIII, MIPE5.0, CellTiter-Glo, qHTS, dose response (AID 1347064; cut-off not given, nearly all actives have AC50 up to about 23 µM;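 for AC50: cells exposed to compound for 48 hours before the viability read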); details: CellTiter-Glo ATP luminescence
# [4] = viability loss in pontine glioma line – cell-based, SU-DIPG-XXV, MIPE5.0, CellTiter-Glo, qHTS, dose response (AID 1347065; cut-off not given, nearly all actives have AC50 up to about 26 µM;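 note: cells exposed to compound for 48 hours before ATP readout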); details: CellTiter-Glo ATP luminescence
# [5] = growth inhibition of DIPG cells – cell-based, MIPE4.0 library, CellTiter-Glo luminescence, qHTS (AID 1347066); details: SU-DIPG-VI viability, CellTiter-Glo ATP luminescence;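 note: cells exposed to compound for 48 hours before readout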
# [6] = JHH-DIPG-1 glioma cell viability, MIPE5.0 library, CellTiter-Glo luminescence, qHTS (AID 1347067; cut-off not given, nearly all actives have AC50 up to about 26 µM;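 note: cells exposed to compound for 48 hours before readout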); details: JHH-DIPG-1 glioma viability, CellTiter-Glo ATP luminescence
# [7] = compounds altering HSF1 focus formation in cells – imaging, Selleck Cancer Library (AID 1347162; in the data active = plate-normalised HSF1 focus index below about 0.46); details: human cells, HSF1 nuclear foci imaging, at 10 µM; SSMD: measured here: HSF1 foci SSMD mean; cell count: measured here: cell number; plate-normalised HSF1 focus index: stronger effect = lower value
# [8] = compounds altering circadian rhythm period length – cell-based, LOPAC library, luminescence reporter (AID 2774; call rule not given here;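 note: values are relative to mean of DMSO wells on each plate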); details: circadian reporter cells, at 7 µM, actives lie on both sides
# [9] = test system: Hepatitis C virus NS3 helicase; experiment: blockers of NS3h binding to ssDNA – biochemical, fluorescence polarization, LOPAC1280 library, primary screen (AID 687035; in the data active = inhibition above about 37%); details: Purified HCV NS3 helicase, Cy5-dT15 ssDNA binding fluorescence polarization; stronger effect = higher value; concentration not given here
# [10] = compounds altering Cy5-DNA-NS3h complex signal – biochemical, LOPAC1280, artefact control for HCV NS3 helicase inhibitor project (AID 687037; call rule not given here); details: Cy5-DNA-NS3h complex fluorescence interference counterscreen
# [11] = blockers of cellular phospholipid synthesis – cell-based, LOPAC library, screen 4, primary screen (AID 1347384; call rule not given here); details: animal cells, phospholipid biosynthesis inhibition screen; at 10 µM
# [12] = growth inhibition, single agent or in combination, cell-based, chromothripsis tumors, cisplatin or BGB combos (AID 1671449; in the data active = inhibition above about 80%;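 note: cells exposed for 96 hours; 0% = vehicle DMSO and 100% = killing by high DMSO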); details: LFS_MB_P medulloblastoma cells
# [13] = growth inhibition, single agent and combos, cell-based, chromothripsis tumors, cisplatin or BGB combos (AID 1671450; in the data active = inhibition above about 80%;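 note: cells exposed to compound for four days; 0% = vehicle DMSO and 100% = cell killing by high DMSO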); details: HDN33 neuroblastoma cells, stronger effect = higher value
# [14] = growth inhibition, single agents and combos, ICB984, cell-based, cisplatin or BGB combos, synergistic combos for chromothripsis tumors (AID 1671451; call rule not given here;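 note: cells exposed for 96 hours before readout; 0% = vehicle DMSO and 100% = killing by high DMSO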); details: ICB984 medulloblastoma cells, drug combinations, stronger effect = higher value
# [15] = growth inhibition, single agents and combos, HTB85, cell-based, BGB or cisplatin IC20 combos, synergistic combos for chromothripsis tumors (AID 1671453; in the data active = inhibition above about 80%;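 note: cells exposed for 96 hours before readout; 0% = vehicle DMSO and 100% = high DMSO killing control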); details: HTB85 osteosarcoma cells, drug combinations, stronger effect = higher value
# [16] = growth inhibition, MDA-MB-436, cell-based, BGB or cisplatin combos, synergistic combos for chromothripsis tumors (AID 1671458; call rule not given here;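 note: cells exposed for 96 hours; 0% = vehicle DMSO and 100% = killing by high DMSO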); details: MDA-MB-436 breast carcinoma growth inhibition, drug combinations, stronger effect = higher value
# [17] = BT084 cell growth, single and combined drugs, ICGC_MB145, cisplatin and BGB IC40 combos (AID 1671461; in the data active = inhibition above about 80%;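 note: cells exposed to drugs for 96 hours; 0% = vehicle DMSO and 100% = high DMSO full killing control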); details: BT084 medulloblastoma cells, drug combinations, stronger effect = higher value
# [18] = RCMB18 cell growth, single agent and combined, cisplatin and BGB IC40 combos (AID 1671462; in the data active = inhibition above about 80%;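 note: cells exposed to compound for four days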); details: RCMB18 medulloblastoma cells, stronger effect = higher value
# [19] = CRL1545 cell growth, single agent and combined, cisplatin and BGB IC20 combos (AID 1671464; in the data active = inhibition above about 80%;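 note: cells exposed to compound for 96 hours before readout; 0% = vehicle DMSO and 100% = high DMSO killing control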); details: CRL1545 osteosarcoma cells, stronger effect = higher value
# [20] = target: Mitogen-activated protein kinase 7 (Homo sapiens) (UniProt Q13164); experiment: Gal4-ERK5 driven luciferase induction – cell-based, HTS, primary screen (AID 1508626;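 active = luciferase signal above three times the same-plate solvent-only control wells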;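 note: luciferase driven by Gal4-ERK5 fusion binding five Gal4 sites before minimal TATA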); details: HeLa Gal4-ERK5 transactivation, 18 h, at 5 µM, stronger effect = higher value
# Sequence of Mitogen-activated protein kinase 7 (Homo sapiens) (Q13164 whole entry, looked up, the tested form may be a part): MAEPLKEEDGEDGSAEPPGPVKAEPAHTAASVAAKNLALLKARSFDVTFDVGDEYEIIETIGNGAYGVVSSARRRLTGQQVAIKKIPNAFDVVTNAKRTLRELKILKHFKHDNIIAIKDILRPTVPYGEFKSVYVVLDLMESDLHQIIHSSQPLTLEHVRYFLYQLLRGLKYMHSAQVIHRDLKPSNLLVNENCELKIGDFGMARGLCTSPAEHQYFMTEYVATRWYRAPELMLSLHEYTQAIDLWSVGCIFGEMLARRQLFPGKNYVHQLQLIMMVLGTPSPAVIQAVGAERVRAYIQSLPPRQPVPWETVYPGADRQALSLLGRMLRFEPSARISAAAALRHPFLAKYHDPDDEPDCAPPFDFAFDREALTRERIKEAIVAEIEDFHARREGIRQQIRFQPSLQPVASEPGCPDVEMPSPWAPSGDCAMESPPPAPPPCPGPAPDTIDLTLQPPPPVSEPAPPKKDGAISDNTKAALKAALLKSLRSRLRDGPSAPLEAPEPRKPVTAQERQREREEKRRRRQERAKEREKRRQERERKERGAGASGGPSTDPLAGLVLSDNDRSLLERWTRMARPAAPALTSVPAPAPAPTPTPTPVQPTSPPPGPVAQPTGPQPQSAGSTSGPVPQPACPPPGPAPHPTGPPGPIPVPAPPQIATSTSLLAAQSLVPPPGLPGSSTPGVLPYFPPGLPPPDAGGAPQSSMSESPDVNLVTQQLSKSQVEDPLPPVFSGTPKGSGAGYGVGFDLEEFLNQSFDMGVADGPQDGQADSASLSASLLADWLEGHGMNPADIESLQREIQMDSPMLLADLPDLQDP
# [21] = measured here: with BGB IC20 combination, at 0.5 µM
# [22] = measured here: with cisplatin IC20 combination, at 0.5 µM
structure (smiles),measurement,setting,value
CCN[C@H]1C[C@H](C)S(=O)(=O)c2sc(S(N)(=O)=O)cc21,survival,[1],14.7 (inactive)
same,outcome,[2],inactive
same,outcome,[3],inactive
same,outcome,[4],inactive
same,outcome,[5],inactive
same,outcome,[6],inactive
same,SSMD,[7],2.68
same,cell count,[7],6990
same,plate-normalised HSF1 focus index,[7],1.14 (inactive)
Nc1ccn(C2CO[C@H](CO)O2)c(=O)n1 (stereo partly drawn),outcome,[2],inactive
same,outcome,[3],inactive
same,outcome,[4],inactive
same,outcome,[5],inactive
same,outcome,[6],inactive
CNCCC(Oc1ccccc1OC)c1ccccc1 (stereo not drawn),period change,[8],-0.31 h (inactive)
same,survival,[1],0.917 (inactive)
same,inhibition,[9],-6% (inactive)
same,fluorescence ratio (interference),[10],0.9 (inactive)
same,outcome,[11],inactive
Cc1[nH]c(=O)c(C#N)cc1-c1ccc2nccn2c1,inhibition,[9],-1% (inactive)
same,fluorescence ratio (interference),[10],1 (inactive)
same,outcome,[2],inactive
same,outcome,[4],inactive
same,outcome,[5],inactive
same,outcome,[6],inactive
same,outcome,[11],inactive
CCN(CC)CCNC(=O)c1c(C)[nH]c(/C=C2\C(=O)Nc3ccc(F)cc32)c1C,AC50,[2],9.59 µM (active)
same,AC50,[3],7.42 µM (active)
same,AC50,[4],4.17 µM (active)
same,AC50,[5],21.5 µM (active)
same,AC50,[6],3.72 µM (active)
same,SSMD,[7],-0.842
same,cell count,[7],6750
same,plate-normalised HSF1 focus index,[7],0.967 (inactive)
same,outcome,[11],inactive
CC(C)OC(=O)C(C(=O)OC(C)C)=C1SC=CS1,outcome,[2],inactive
COC(=O)C1=C(C)NC(C)=C(C(=O)OCCCN2CCC(c3ccccc3)(c3ccccc3)CC2)C1c1cccc([N+](=O)[O-])c1 (stereo not drawn),outcome,[2],inactive
same,AC50,[3],13.2 µM (active)
same,AC50,[4],8.33 µM (active)
same,outcome,[5],inactive
CC(C)C[C@H](NC(=O)[C@H](Cc1ccccc1)NC(=O)c1cnccn1)B(O)O,AC50,[2],0.00833 µM (active)
same,AC50,[4],0.00662 µM (active)
same,AC50,[5],0.0264 µM (active)
same,AC50,[6],0.0263 µM (active)
same,SSMD,[7],3.94
same,cell count,[7],7530
same,plate-normalised HSF1 focus index,[7],1.14 (inactive)
CC(=O)SC[C@@H](C)C(=O)N1CCC[C@H]1C(=O)N[C@@H](Cc1ccccc1)C(=O)O,outcome,[2],inactive
same,outcome,[5],inactive
same,outcome,[6],inactive
CCC(C)(Oc1ccc(C2(c3ccc(OC(C)(CC)C(=O)O)cc3)CCCCC2)cc1)C(=O)O (stereo not drawn),outcome,[2],inactive
same,outcome,[3],inactive
same,outcome,[4],inactive
same,outcome,[5],inactive
same,outcome,[6],inactive
C[C@H]1C[C@H]2[C@@H]3CCC4=CC(=O)C=C[C@]4(C)[C@H]3C(=O)C[C@]2(C)[C@@]1(O)C(=O)CO,outcome,[2],inactive
same,outcome,[4],inactive
same,outcome,[5],inactive
same,outcome,[6],inactive
O=c1[nH]c(=O)n([C@H]2C[C@H](O)[C@@H](CO)O2)cc1I,outcome,[2],inactive
same,outcome,[5],inactive
CCCCCOC(=O)Nc1nc(=O)n([C@@H]2O[C@H](C)[C@@H](O)[C@H]2O)cc1F,outcome,[2],inactive
same,outcome,[3],inactive
same,outcome,[5],inactive
same,outcome,[6],inactive
same,SSMD,[7],2.2
same,cell count,[7],7640
same,plate-normalised HSF1 focus index,[7],1.08 (inactive)
same,inhibition,"[12]; at 0.5 µM, stronger effect = higher value",1.4% (inactive) and -21.9% (inactive)
same,inhibition,"[12]; measured here: combination with BGB IC20, at 0.005 µM",-14.6% and -21.7%
same,inhibition,"[12]; measured here: combination with BGB IC40, at 0.005 µM",-20.4% and -20.9%
same,inhibition,"[12]; measured here: combination with BGB IC40, at 0.05 µM",-19.6% and -29%
same,inhibition,"[12]; measured here: combination with cisplatin, at 0.5 µM, stronger effect = higher value",-27.7% and -33.8%
same,inhibition,"[12]; measured here: combination with cisplatin, at 5 µM, stronger effect = higher value",-25.5% and -51.4%
same,inhibition,"[13]; BGB combo, at 5 µM",-43.4% and -24%
same,inhibition,[13]; at 0.5 µM,-46.5% (inactive) and -7.86% (inactive)
same,inhibition,"[13]; cisplatin combo, at 5 µM",-42.6% and -1.99%
same,inhibition,[13]; [21],-56.7% and -7.65%
same,inhibition,[13]; [22],-38% and 1.73%
same,inhibition,"[13]; single agent, at 5 µM",-49.4% and -2.05%
same,inhibition,"[14]; BGB IC20 combo, at 0.005 µM",4.24% and 4.65%
same,inhibition,"[14]; BGB IC40 combo, at 0.005 µM",-24.4% and -11%
same,inhibition,"[14]; BGB IC40 combo, at 0.05 µM",-29.4% and -22.1%
same,inhibition,[14]; at 0.5 µM,-39.5% (inactive) and -17.6% (inactive)
same,inhibition,"[14]; cisplatin combo, at 0.05 µM",-33% and -26.5%
same,inhibition,"[14]; cisplatin combo, at 0.5 µM",-46.4% and -4.14%
same,inhibition,"[14]; cisplatin combo, at 5 µM",-48.1% and -27.4%
same,inhibition,"[14]; measured here: 5 uM single agent, at 5 µM",-17.2% and -23.5%
same,inhibition,[15]; at 0.5 µM,-24.5% (inactive) and -10.3% (inactive)
same,inhibition,"[15]; measured here: with BGB IC20, at 0.5 µM",-20% and -11.5%
same,inhibition,"[15]; measured here: with BGB IC20, at 5 µM",-100% and -18.6%
same,inhibition,"[15]; measured here: with cisplatin IC20, at 0.5 µM",-35.2% and -21.3%
same,inhibition,"[15]; measured here: with cisplatin IC20, at 5 µM",-30% and -33.3%
same,inhibition,"[15]; single agent, at 5 µM",-21% and -4.05%
same,inhibition,[16]; at 0.5 µM,-36.5% (inactive) and -2.12% (inactive)
same,inhibition,"[16]; measured here: BGB combination, at 0.5 µM",-31.4% and -6.87%
same,inhibition,"[16]; measured here: BGB combination, at 5 µM",-29.8% and -7.46%
same,inhibition,"[16]; measured here: cisplatin combination, at 0.5 µM",-50.7% and -2.06%
same,inhibition,"[16]; measured here: cisplatin combination, at 5 µM",-40.9% and -28%
same,inhibition,[17]; at 0.5 µM,-20.5% (inactive) and -7.04% (inactive)
same,inhibition,"[17]; cisplatin combination, at 0.5 µM",-5.51% and -26.5%
same,inhibition,"[17]; cisplatin combination, at 5 µM",-19.4% and -8.1%
same,inhibition,"[17]; measured here: BGB IC40 combination 0.05 uM, at 0.05 µM",-7.71% and -17.1%
same,inhibition,"[17]; single agent, at 5 µM",-28.9% and -3.19%
same,inhibition,[18]; at 0.5 µM,-0.93% (inactive) and -5.48% (inactive)
same,inhibition,"[18]; cisplatin combo, at 5 µM",-35.1% and -36.1%
same,inhibition,"[18]; measured here: BGB IC40 combination, at 0.05 µM",-29.7% and -0.207%
same,inhibition,"[18]; measured here: combination with cisplatin, at 0.5 µM",-33.1% and 15.5%
same,inhibition,"[18]; single agent, at 5 µM",-11.2% and -19.2%
same,inhibition,[19]; at 0.5 µM,-52.6% (inactive) and -13.7% (inactive)
same,inhibition,[19]; [21],-42.3% and -20.5%
same,inhibition,[19]; [22],-61.3% and -12%
same,inhibition,"[19]; single agent, at 0.05 µM",-66.9% and -17.4%
same,inhibition,"[19]; single agent, at 5 µM",-52.4% and -6.48%
CC(=O)[C@H]1CC[C@H]2[C@@H]3CC=C4C[C@@H](O)CC[C@]4(C)[C@H]3CC[C@]12C,survival,[1],9.33 (inactive)
same,outcome,[2],inactive
same,outcome,[3],inactive
same,outcome,[5],inactive
same,outcome,[6],inactive
same,luciferase signal,[20],44 AU (inactive)
Clc1ccc(C(Cn2ccnc2)OCc2c(Cl)cccc2Cl)c(Cl)c1 (stereo not drawn),survival,[1],13.2 (inactive)
NCCCC(N)(C(=O)O)C(F)F (stereo not drawn),period change,[8],-0.04 h (inactive)
N[C@@H](Cc1c[nH]c2ccc(O)cc12)C(=O)O,period change,[8],-0.25 h (inactive)

# From PubChem BioAssay
